# What was measured:
# Details in all cases: concentration: 1 μM, replicates: in singlicate; n = 1
# RIPK2 = test system: RIPK2
# RIPK4 = test system: RIPK4
# RIPK5 = test system: RIPK5
# ROCK1 = test system: ROCK1
# ROCK2 = test system: ROCK2
# ROS1 = test system: ROS1
# [1] = test system: RPS6KA4(Kin.Dom.1-N-terminal)
# [2] = test system: RPS6KA4(Kin.Dom.2-C-terminal)
# [3] = test system: RPS6KA5(Kin.Dom.1-N-terminal)
# [4] = test system: RPS6KA5(Kin.Dom.2-C-terminal)
# [5] = test system: T1, RSK1(Kin.Dom.1-N-terminal)
# T1 construct: gene RPS6KA1
# [6] = test system: T2, RSK1(Kin.Dom.2-C-terminal)
# T2 construct: gene RPS6KA1
# [7] = test system: T3, RSK2(Kin.Dom.1-N-terminal)
# T3 construct: gene RPS6KA3
# [8] = test system: T4, RSK2(Kin.Dom.2-C-terminal)
# T4 construct: gene RPS6KA3
# [9] = test system: T5, RSK3(Kin.Dom.1-N-terminal)
# T5 construct: gene RPS6KA2
# [10] = test system: T6, RSK3(Kin.Dom.2-C-terminal)
# T6 construct: gene RPS6KA2
# [11] = test system: T7, RSK4(Kin.Dom.1-N-terminal)
# T7 construct: gene RPS6KA6
# [12] = test system: T8, RSK4(Kin.Dom.2-C-terminal)
# T8 construct: gene RPS6KA6
# S6K1 = test system: S6K1
# SBK1 = test system: SBK1
# 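Note: KINOMEscan kinase panel screen.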
Structure (SMILES),%Inh (RIPK2),%Inh (RIPK4),%Inh (RIPK5),%Inh (ROCK1),%Inh (ROCK2),%Inh (ROS1),%Inh [1],%Inh [2],%Inh [3],%Inh [4],%Inh [5],%Inh [6],%Inh [7],%Inh [8],%Inh [9],%Inh [10],%Inh [11],%Inh [12],%Inh (S6K1),%Inh (SBK1)
Cc1ccc(-c2ccc3c(ccc4sc5c(c43)NC[C@@H](C)N=C5N(C)C)n2)cn1,0%,0%,0%,0%,0%,0%,0%,0%,0%,0%,0%,0%,0%,0%,0%,0%,0%,0%,0%,0%
CCC(=O)c1c(-c2ccccc2)c2cc(Cl)ccc2c(=O)n1Cc1cc(S(C)(=O)=O)n(CCC(C)(C)O)n1,14%,0%,3%,16%,0%,14%,3%,12%,20%,1%,0%,0%,9%,0%,11%,5%,39%,23%,0%,0%
COc1cc2ncn(-c3cc(OCc4ccncc4)c(C(N)=O)s3)c2cc1OC [GSK336313],13%,22%,1%,0%,0%,28%,19%,0%,4%,4%,25%,0%,6%,0%,0%,0%,0%,0%,0%,24%
CCC(=O)c1c(-c2ccccc2)c2cc(Cl)ccc2c(=O)n1Cc1cc(S(C)(=O)=O)n(CC(F)F)n1,2%,0%,18%,0%,0%,0%,0%,0%,0%,0%,2%,0%,5%,0%,0%,0%,13%,1%,0%,0%
COc1cc2nccc(Nc3cccc(Oc4ccccc4)c3)c2cc1OC.Cl [GW284543],80%,0%,0%,20%,51%,31%,15%,0%,0%,0%,0%,0%,0%,0%,10%,0%,0%,0%,0%,16%
COc1cc(OC)cc(-c2cc3cnc(N)nc3nc2NC(=O)NC(C)(C)C)c1,0%,0%,0%,0%,0%,0%,16%,0%,5%,0%,23%,0%,0%,0%,0%,0%,0%,0%,0%,0%
O=C(NCc1cccs1)c1cc(C(=O)c2c(Cl)cccc2Cl)c[nH]1 [GW823670],8%,0%,0%,45%,0%,0%,22%,0%,0%,15%,16%,13%,2%,0%,0%,18%,0%,0%,7%,0%
O=C(Nc1n[nH]c2nc(-c3ccccc3)c(Cl)cc12)C1CC1 [SB-734909],0%,10%,16%,24%,6%,0%,0%,0%,0%,0%,26%,0%,29%,0%,0%,7%,42%,1%,44%,0%
COc1ccc(-c2cc3c(C)nc(N)nc3n([C@H]3CC[C@H](OCCO)CC3)c2=O)cn1,0%,0%,0%,0%,0%,9%,0%,0%,0%,0%,0%,9%,0%,0%,16%,12%,0%,23%,0%,0%
O=C(NCCNc1ccnc(Nc2ccc(F)cc2)n1)Nc1ccc2c(c1)OCO2 [GSK1379882],0%,11%,0%,0%,0%,0%,0%,0%,9%,10%,15%,22%,14%,30%,0%,0%,0%,12%,0%,6%
Fc1cccc(CSc2nnc(-c3ccc4c(c3)CCO4)o2)c1,12%,0%,0%,12%,0%,0%,0%,4%,16%,9%,0%,23%,14%,18%,0%,8%,15%,16%,9%,0%
CCC(=O)c1c(-c2ccccc2)c2cc(Cl)ccc2c(=O)n1Cc1cc(C(=O)NC2CC2)n(C)n1,0%,0%,18%,11%,0%,0%,0%,6%,15%,1%,0%,8%,0%,30%,6%,0%,8%,0%,7%,0%
OCCCNc1nccc(-c2c(-c3cccc(C(F)(F)F)c3)nn3cc(C(F)(F)F)ccc23)n1 [GW630813],14%,0%,0%,11%,24%,0%,0%,0%,0%,16%,0%,32%,0%,5%,0%,0%,0%,89%,1%,0%
Cc1cc(Nc2nc(-c3cccc(C)n3)nc3ccccc23)ccn1 [GW872411],14%,0%,0%,27%,0%,0%,2%,0%,0%,16%,23%,0%,24%,0%,0%,7%,0%,0%,7%,0%
COC(=O)c1c(-c2ccccc2)c2cc(C)ccc2c(=O)n1Cc1ccccc1,0%,0%,0%,0%,0%,0%,0%,0%,10%,0%,0%,20%,0%,0%,15%,15%,0%,22%,0%,0%
Cn1c(=O)c(F)c(Nc2ccc(I)cc2F)c2c(=O)n(OC[C@H](O)CO)cnc21,15%,3%,0%,0%,0%,0%,25%,0%,0%,9%,18%,12%,39%,38%,11%,1%,0%,6%,0%,0%
Nc1nccc2scc(-c3ccc4c(c3)CCN4C(=O)Cc3ccccc3)c12 [GSK2576924],58%,3%,12%,0%,38%,18%,13%,0%,25%,14%,9%,20%,0%,0%,8%,7%,0%,11%,2%,2%
COc1ccc(CNC(=O)NC2CCN(c3ccnc(Nc4ccc(F)cc4)n3)C2)cc1 (centres unmarked) [GSK1379706],19%,0%,15%,29%,27%,12%,0%,0%,13%,27%,14%,28%,0%,3%,15%,31%,0%,20%,0%,0%
Nc1n[nH]c2nnc(-c3ccccc3)c(-c3ccccc3)c12 [GW554060],0%,0%,0%,31%,31%,14%,10%,0%,12%,0%,0%,1%,4%,29%,4%,0%,10%,8%,0%,13%

# From article PMC5540273 (PLoS ONE, 2017)
